Results taken from PubChem BioAssay (NCI).
The panel holds about 79,000 compounds, 15% with a hit somewhere; the sample as a whole holds those more often. Calls of active or inactive are those of the source. No stated cut-off is given here; in the data, active means growth inhibition above about 70%; inactive means the rest.

Key:
[1] = NCI Yeast Anticancer Drug Screen. Data for the rad50 strain (AID 155);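 further: 0% = growth of vehicle-only cultures of the same strain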; details: S. cerevisiae rad50 strain growth inhibition; at 50.0 µM; stronger effect = higher value
Outline: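 Yeast carrying a defined DNA repair defect were exposed to test compounds, and growth was compared with vehicle-treated controls to give percent inhibition.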

[2] = NCI Yeast Anticancer Drug Screen. Data for the mec2-1 strain (AID 157); details: S. cerevisiae mec2-1 strain, at 50.0 µM, stronger effect = higher value
Outline: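 Growth inhibition is read against vehicle-treated controls after compound exposure of the mec2-1 yeast strain, which is defective in DNA damage repair or cell cycle control.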

[3] = NCI Yeast Anticancer Drug Screen. Data for the sgs1 mgt1 strain (AID 161);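 further: 0% = growth of cultures given vehicle only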; details: S. cerevisiae sgs1 mgt1 strain, at 50.0 µM, stronger effect = higher value
Outline: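 This yeast growth screen uses a strain with defined DNA-repair lesions; compound-treated growth is compared with vehicle-treated growth.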

[4] = NCI Yeast Anticancer Drug Screen. Data for the cln2 rad14 strain (AID 165);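 further: 0% = growth equal to vehicle treated cultures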; details: S. cerevisiae cln2 rad14 strain, at 50.0 µM, stronger effect = higher value
Outline: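 Growth inhibition, relative to vehicle-treated controls, is the read-out. The test organism is a yeast strain with defined genetic alterations, cln2 rad14.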

[5] = NCI Yeast Anticancer Drug Screen. Data for the bub3 strain (AID 167); details: S. cerevisiae bub3 mutant strain, at 50.0 µM, stronger effect = higher value
Outline: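 Compounds were applied to a genetically altered yeast strain carrying a cell-cycle control defect. Growth inhibition was scored against vehicle-treated controls.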

[6] = NCI Yeast Anticancer Drug Screen. Data for the mlh1 rad18 strain (AID 175); details: S. cerevisiae mlh1 rad18 strain growth inhibition; at 50.0 µM; stronger effect = higher value
Outline: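 Cells of a genetically altered yeast strain, deficient in DNA damage repair, were treated with compound. Their growth was then compared with that of vehicle-treated cultures to give inhibition.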

Measured: growth inhibition

COc1cccc(OC)c1NC(=O)NCCCl
inactive: [1] -8.3% | [2] 14.6% | [3] 2.25% | [4] 50.8% | [5] 0.15% | [6] 14.4%

CCNC(=O)C1CCN(Cc2c[nH]c3ccccc23)CC1
inactive: [1] -19.4% | [2] 0.1% | [3] 33.2% | [4] -12.9% | [5] 0.6% | [6] -18.1%

O=C(CCCC(=O)Nc1cccc([N+](=O)[O-])c1)CC(=O)c1ccc([N+](=O)[O-])cc1
inactive: [1] -2.7% | [2] -1.25% | [3] -8.2% | [4] -4.15% | [5] -14.6% | [6] 8%

CCC1CN2CCc3cc(OC)c(OC)cc3C2CC12CO2 (stereo not drawn)
inactive: [1] -5.6% | [2] -21.3% | [3] 3.15% | [4] -2.5% | [5] 48.8% | [6] -36.1%

COc1ccc(C(=O)OC2CCCN(C(=O)c3ccc(OC)cc3)C2)cc1 (stereo not drawn)
inactive: [1] 0.75% | [2] 2.5% | [3] 0.8% | [4] 0.8% | [5] 10.7% | [6] -5.55%

CNC(=O)/C=C/C1=CN2C(=O)c3ccc(C)c(O)c3NC(OC)C2C1 (stereo not drawn)
active: [1] 91.5% | [2] 93.7% | [3] 93% | [4] 92.6% | [5] 92.3% | [6] 89.2%

O=C1c2ccccc2C(=O)N1CCOCCOCCN1C(=O)c2ccccc2C1=O
inactive: [1] -8.15% | [2] -6% | [3] -17% | [4] -20.7% | [5] -2.7% | [6] 20.4%

COc1ccc2c(c1)C(O)C(NCc1ccccc1)C2 (stereo not drawn)
inactive: [1] -13.6% | [2] -7.75% | [3] -0.45% | [4] -9.9% | [5] 8.5% | [6] -8.55%

C[Si](C)(C)C#CCOC=C1CC1
inactive: [1] 26% | [2] -39.5% | [3] -27.2% | [4] 9.15% | [5] -11.7% | [6] -34.5%

O=CCC(=O)c1ccc(Br)cc1
inactive: [1] 8.95% | [2] 3.15% | [3] 2.3% | [4] 2.45% | [5] -11.7% | [6] 6.85%

C[n+]1nc2ccccc2c(=Nc2ccccc2[N+](=O)[O-])[n-]1
inactive: [1] 10.3% | [2] -2.35% | [3] 22.7% | [4] 14.1% | [5] 8.5% | [6] -1.65%

O=P(NC1CCCCC1)(NC1CCCCC1)c1ccccc1
inactive: [1] -10.9% | [2] 13.2% | [3] -5.1% | [4] 18.3% | [5] 13.6% | [6] 1.25%

CC(=O)c1cccc(NC(=O)Oc2ccc(Cl)cc2Cc2ccccc2)c1
inactive: [2] 50.2% | [3] 64.1%
active: [1] 99.1% | [4] 99.5% | [5] 99.4% | [6] 99%

Cc1ccc(NC(=O)Oc2ccccc2C(=O)OCc2ccccc2)cc1
inactive: [1] 5.3% | [2] 7.1% | [3] 6.25% | [4] 20.1% | [5] 8.25% | [6] 1.25%

CCC(C)CCC(=O)OCC(=O)c1ccc(-c2ccccc2)cc1 (stereo not drawn)
inactive: [1] 13.7% | [2] -18.9% | [3] 14.8% | [4] -13.5% | [5] 7% | [6] 5.75%

CCN(CC)C(=O)/C(C)=C(\C)c1ccccc1
inactive: [1] -12.7% | [2] 11.8% | [3] -11.6% | [4] 8.3% | [5] 2.9% | [6] -1.45%

N#Cc1nc(C2CCC2)oc1N
inactive: [1] 2.3% | [2] 5.85% | [3] -15.3% | [4] 18.6% | [5] 1.55% | [6] -41.5%

O=C(NCc1ccco1)Nc1ccccc1
inactive: [1] -5.8% | [2] -21.2% | [3] -11.7% | [4] -36% | [5] 7.1% | [6] -7.55%

COC(=O)CC1(O)C=CCCC1c1ccccc1 (stereo not drawn)
inactive: [1] -23.2% | [2] -7.6% | [3] 2.35% | [4] 0.3% | [5] -7.5% | [6] -35%

c1ccc(CN2CCC(=NN3CCCCC3)CC2)cc1
inactive: [1] 19.9% | [2] -9.5% | [3] 23.2% | [4] 15.2% | [5] 17.9% | [6] -8.55%

O=C(c1cccc(C(=O)N(c2ccccc2)c2ccccc2)n1)N(c1ccccc1)c1ccccc1
inactive: [1] -47.5% | [2] -11.2% | [3] -32.1% | [4] 15.6% | [5] -11.8% | [6] -1.8%

S=C1N=C2c3ccccc3C2C(=S)S1 (stereo not drawn)
inactive: [1] -4.8% | [2] -12.8% | [3] 0% | [4] -24.9% | [5] 4.75% | [6] -7.25%

COc1ccccc1Nc1nc(-c2ccc([N+](=O)[O-])o2)cs1
active: [1] 70.6% | [3] 87.1% | [4] 92.8% | [6] 92.3%
inactive: [2] 36.2% | [5] 44%

O=c1c(SCc2ccc(Br)cc2)c(SCc2ccc(Br)cc2)cnn1-c1ccccc1
inactive: [1] 22.3% | [2] 4.65% | [3] 13.8% | [4] 34% | [5] 13.4% | [6] 14.8%

C[N+]1(C)CCC[N+](C)(C)CC1
inactive: [1] -15.9% | [2] -7.75% | [3] 3.9% | [4] 16.2% | [5] 20.9% | [6] 6.4%

CC(=O)Oc1ccc(C2COc3cc(OC(C)=O)c(OC(C)=O)cc3C2)cc1 (stereo not drawn)
inactive: [1] 21.2% | [2] 31.6% | [3] 43% | [4] 9.4% | [5] 49.6% | [6] 37.5%

CCOC(=O)CCc1cnc[nH]1
inactive: [1] -60.5% | [2] -8.95% | [3] -3.05% | [4] -14.1% | [5] -4.55% | [6] -0.75%

CC(C)=C1C(=O)N(C)C(=O)C1C(N)=O (stereo not drawn)
inactive: [1] 0.1% | [2] 1.85% | [3] -15.9% | [4] -6.05% | [5] 2.85% | [6] 11.4%

CC1=C(C(=O)NCc2ccccc2)C(c2cccc([N+](=O)[O-])c2)C(C(=O)NCc2ccccc2)=C(C)N1
inactive: [1] 19.6% | [2] 17.2% | [3] 9.05% | [4] 22.7% | [5] 19.2% | [6] 33.7%

CN(C)CCCCl
inactive: [1] -16.1% | [2] -3.05% | [3] 8.75% | [4] -26.8% | [5] -15.5% | [6] -17.3%

O=[N+]([O-])c1ccc(S(=O)(=O)c2ccc(NCN3CCCCC3)cc2)cc1
inactive: [1] 25.1% | [2] 6.2% | [3] 26.9% | [4] -3.95% | [5] 13.7% | [6] 17.6%

O=C(N/N=C\c1cccc2c([N+](=O)[O-])cccc12)Nc1ccccc1
inactive: [1] -30.6% | [2] -0.45% | [3] -21.9% | [4] 2.6% | [5] -16.6% | [6] -31.6%

S=C(NCN1CCNCC1)C(=S)NCN1CCNCC1
inactive: [1] -14.2% | [2] -9.55% | [3] -6.1% | [4] -12.1% | [5] -4.05% | [6] -9.6%

Cc1nn(C(=O)c2c(-c3ccccc3)noc2C)c(C)c1N=Nc1cc(C(F)(F)F)cc(C(F)(F)F)c1
inactive: [1] -6.2% | [2] -8.85% | [3] -2.9% | [4] 20.5% | [5] -2.7% | [6] 0.6%

COC(=O)CCCCCN1C(=O)c2cccc([N+](=O)[O-])c2C1=O
inactive: [1] 20.6% | [2] 7.2% | [3] 15.6% | [4] 20.9% | [5] 15.2% | [6] 20.6%

Cc1cccc(C)c1Nc1cc(=O)[nH]c(=O)[nH]1
inactive: [1] -2.6% | [2] -2.75% | [3] 3.4% | [4] -33.2% | [5] -11.6% | [6] -12.2%

CCCCCn1c(=O)c2cc3c(=O)n(CCCCC)c(=O)c3cc2c1=O
inactive: [1] 14.2% | [2] 7.3% | [3] 16.2% | [4] -52.6% | [5] 10% | [6] -5.6%

O=C1OC(c2ccc3c(c2)CCCC3)=C/C1=C/c1ccc2c(c1)OCO2
inactive: [1] -13.4% | [2] 4% | [3] 14.1% | [4] -25.1% | [5] 2.9% | [6] -15.9%
